Measured values taken from the supplement of paper PMC10849652.
Of roughly 7,900 targets only a part is listed; those with a hit were picked by preference. About 0.6% of all pairs of compound and target were hits. Unmarked numbers belong to inactive results.

What was measured:
Test in all cases: log2 fold change, soluble protein after heating vs DMSO (PISA); higher = thermal stabilisation; K562 cells, 10 uM, 30 min; active = over 0.2 and 3.5 SD of the protein, either way, in both replicates (recomputed)
[1] = compound: CS(=O)(=O)c1ccc(-c2cnc(N)c(C(=O)Nc3ccccc3)n2)cc1
Method in brief: (§1)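 K562 cells at 2×10^6 cells/mL were given 10 μM compound for 30 min. Aliquots then went through 3 min of heating across 48°C-58°C, were pooled, and were extracted in PBS with 0.5% NP-40 at 4°C, and the supernatant after 21,000xg for 90 min was quantified by TMTpro 16plex LC-MS/MS with channel sums equalised. Thermal stability relative to control samples, from duplicates, is given as log2 fold change.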

[2] = compound: C[C@@H](Oc1cc(-c2cnn(C3CCNCC3)c2)cnc1N)c1c(Cl)ccc(F)c1Cl [crizotinib]
Method in brief: as §1

[3] = compound: C[C@@H]1COCCN1C2=NC(=NC(=C2)C3(CC3)S(=O)(=O)C)C4=C5C=CNC5=CC=C4
Method in brief: as §1

[4] = compound: C[C@H](C1=CC=C(C=C1)C(=O)NC2=C3C=CNC3=NC=C2)N
Method in brief: as §1

[5] = compound: C[C@H](Nc1ncnc2nc[nH]c12)c1cc2cccc(Cl)c2c(=O)n1-c1ccccc1 [duvelisib]
Method in brief: as §1

[6] = compound: Cc1cc(Nc2cc(CN3CCOCC3)c3nc(C)c(Cc4ccc(Cl)cc4F)n3n2)n[nH]1 [gandotinib]
Method in brief: as §1

[7] = compound: Cc1cc(Nc2cc(N3CCN(C)CC3)nc(Sc3ccc(NC(=O)C4CC4)cc3)n2)n[nH]1 [tozasertib]
Method in brief: as §1

[8] = compound: Cc1cc(SCc2sc(-c3ccc(C(F)(F)F)cc3)nc2C)ccc1OCC(=O)O
Method in brief: as §1

[9] = compound: Cc1ccc(-n2nc(C(C)(C)C)cc2NC(=O)Nc2ccc(OCCN3CCOCC3)c3ccccc23)cc1 [doramapimod]
Method in brief: as §1

[10] = compound: Cc1ccc(C(=O)N(CCCN)[C@@H](c2nc3cc(Cl)ccc3c(=O)n2Cc2ccccc2)C(C)C)cc1 [ispinesib]
Method in brief: as §1

Chain of UniProt A6NHL2 (A6NHL2 whole entry, looked up): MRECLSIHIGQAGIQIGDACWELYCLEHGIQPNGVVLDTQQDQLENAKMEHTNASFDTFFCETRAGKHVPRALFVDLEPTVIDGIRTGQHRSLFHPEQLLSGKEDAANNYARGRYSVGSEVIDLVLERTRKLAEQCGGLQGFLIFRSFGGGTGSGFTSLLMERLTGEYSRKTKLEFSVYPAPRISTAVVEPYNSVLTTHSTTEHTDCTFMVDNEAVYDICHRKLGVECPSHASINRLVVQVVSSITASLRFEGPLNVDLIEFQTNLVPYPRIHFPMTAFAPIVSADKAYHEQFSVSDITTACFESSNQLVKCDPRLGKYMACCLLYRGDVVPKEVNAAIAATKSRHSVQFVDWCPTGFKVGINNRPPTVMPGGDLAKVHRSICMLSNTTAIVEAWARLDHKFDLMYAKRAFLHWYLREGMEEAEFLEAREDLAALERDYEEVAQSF
Chain of UniProt A3KMH1 (A3KMH1 whole entry, looked up): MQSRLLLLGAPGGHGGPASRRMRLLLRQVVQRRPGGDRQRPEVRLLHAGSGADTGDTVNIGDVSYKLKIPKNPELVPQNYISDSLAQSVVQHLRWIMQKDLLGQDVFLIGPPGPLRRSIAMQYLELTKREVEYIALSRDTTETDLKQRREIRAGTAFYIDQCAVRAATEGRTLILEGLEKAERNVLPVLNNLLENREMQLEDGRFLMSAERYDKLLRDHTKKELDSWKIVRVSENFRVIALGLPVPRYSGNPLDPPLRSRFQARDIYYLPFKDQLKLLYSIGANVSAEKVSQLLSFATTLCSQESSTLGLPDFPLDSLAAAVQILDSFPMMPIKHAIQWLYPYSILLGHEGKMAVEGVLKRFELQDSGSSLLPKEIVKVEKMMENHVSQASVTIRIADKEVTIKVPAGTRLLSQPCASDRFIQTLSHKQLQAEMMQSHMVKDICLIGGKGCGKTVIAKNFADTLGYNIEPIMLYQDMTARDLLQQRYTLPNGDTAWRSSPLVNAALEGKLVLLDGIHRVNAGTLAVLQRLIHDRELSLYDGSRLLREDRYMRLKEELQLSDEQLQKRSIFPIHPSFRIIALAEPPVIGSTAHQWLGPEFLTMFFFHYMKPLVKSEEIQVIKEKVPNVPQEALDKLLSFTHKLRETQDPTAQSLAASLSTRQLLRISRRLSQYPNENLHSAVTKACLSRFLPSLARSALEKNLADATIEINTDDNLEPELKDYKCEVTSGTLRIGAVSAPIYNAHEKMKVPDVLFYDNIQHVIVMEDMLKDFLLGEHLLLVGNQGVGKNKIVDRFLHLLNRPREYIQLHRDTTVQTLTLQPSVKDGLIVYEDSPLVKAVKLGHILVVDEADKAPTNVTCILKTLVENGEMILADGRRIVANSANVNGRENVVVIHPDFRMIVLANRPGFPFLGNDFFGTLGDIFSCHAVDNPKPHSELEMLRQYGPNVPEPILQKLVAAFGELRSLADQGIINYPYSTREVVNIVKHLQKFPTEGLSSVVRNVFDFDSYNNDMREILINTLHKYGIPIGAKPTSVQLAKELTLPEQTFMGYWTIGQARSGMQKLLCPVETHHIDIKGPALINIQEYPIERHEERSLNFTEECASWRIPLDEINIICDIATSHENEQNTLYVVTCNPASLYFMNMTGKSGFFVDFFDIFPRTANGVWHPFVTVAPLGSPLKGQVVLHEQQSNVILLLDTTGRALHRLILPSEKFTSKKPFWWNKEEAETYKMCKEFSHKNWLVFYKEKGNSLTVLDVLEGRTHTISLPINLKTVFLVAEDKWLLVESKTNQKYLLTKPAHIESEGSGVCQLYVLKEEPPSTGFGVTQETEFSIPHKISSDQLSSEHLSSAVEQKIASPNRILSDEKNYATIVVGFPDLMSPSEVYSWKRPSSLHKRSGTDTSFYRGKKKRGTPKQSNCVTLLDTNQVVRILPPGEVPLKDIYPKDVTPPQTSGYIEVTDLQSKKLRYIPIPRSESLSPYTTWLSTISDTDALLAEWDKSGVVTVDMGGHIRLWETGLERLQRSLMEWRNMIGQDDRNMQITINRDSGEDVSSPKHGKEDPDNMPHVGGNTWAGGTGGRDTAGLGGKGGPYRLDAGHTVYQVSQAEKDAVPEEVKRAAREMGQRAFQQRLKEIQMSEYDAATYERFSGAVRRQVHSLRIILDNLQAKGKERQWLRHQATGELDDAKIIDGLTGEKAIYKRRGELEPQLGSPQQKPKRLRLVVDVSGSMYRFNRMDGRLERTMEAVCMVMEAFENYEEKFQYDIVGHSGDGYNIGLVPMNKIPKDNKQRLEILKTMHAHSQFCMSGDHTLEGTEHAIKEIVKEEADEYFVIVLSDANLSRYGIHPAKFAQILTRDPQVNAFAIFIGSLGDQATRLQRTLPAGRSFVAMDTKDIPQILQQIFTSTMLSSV
Chain of UniProt Q53S58 (Q53S58 whole entry, looked up): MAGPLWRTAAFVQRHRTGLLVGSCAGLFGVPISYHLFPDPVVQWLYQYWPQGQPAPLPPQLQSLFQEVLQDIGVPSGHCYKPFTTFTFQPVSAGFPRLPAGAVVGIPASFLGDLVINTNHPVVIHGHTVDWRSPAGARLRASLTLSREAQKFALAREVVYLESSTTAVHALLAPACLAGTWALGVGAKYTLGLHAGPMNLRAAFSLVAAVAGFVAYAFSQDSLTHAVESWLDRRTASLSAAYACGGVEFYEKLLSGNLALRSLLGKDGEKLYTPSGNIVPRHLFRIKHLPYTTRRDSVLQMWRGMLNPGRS
Chain of UniProt O60763 (O60763 whole entry, looked up): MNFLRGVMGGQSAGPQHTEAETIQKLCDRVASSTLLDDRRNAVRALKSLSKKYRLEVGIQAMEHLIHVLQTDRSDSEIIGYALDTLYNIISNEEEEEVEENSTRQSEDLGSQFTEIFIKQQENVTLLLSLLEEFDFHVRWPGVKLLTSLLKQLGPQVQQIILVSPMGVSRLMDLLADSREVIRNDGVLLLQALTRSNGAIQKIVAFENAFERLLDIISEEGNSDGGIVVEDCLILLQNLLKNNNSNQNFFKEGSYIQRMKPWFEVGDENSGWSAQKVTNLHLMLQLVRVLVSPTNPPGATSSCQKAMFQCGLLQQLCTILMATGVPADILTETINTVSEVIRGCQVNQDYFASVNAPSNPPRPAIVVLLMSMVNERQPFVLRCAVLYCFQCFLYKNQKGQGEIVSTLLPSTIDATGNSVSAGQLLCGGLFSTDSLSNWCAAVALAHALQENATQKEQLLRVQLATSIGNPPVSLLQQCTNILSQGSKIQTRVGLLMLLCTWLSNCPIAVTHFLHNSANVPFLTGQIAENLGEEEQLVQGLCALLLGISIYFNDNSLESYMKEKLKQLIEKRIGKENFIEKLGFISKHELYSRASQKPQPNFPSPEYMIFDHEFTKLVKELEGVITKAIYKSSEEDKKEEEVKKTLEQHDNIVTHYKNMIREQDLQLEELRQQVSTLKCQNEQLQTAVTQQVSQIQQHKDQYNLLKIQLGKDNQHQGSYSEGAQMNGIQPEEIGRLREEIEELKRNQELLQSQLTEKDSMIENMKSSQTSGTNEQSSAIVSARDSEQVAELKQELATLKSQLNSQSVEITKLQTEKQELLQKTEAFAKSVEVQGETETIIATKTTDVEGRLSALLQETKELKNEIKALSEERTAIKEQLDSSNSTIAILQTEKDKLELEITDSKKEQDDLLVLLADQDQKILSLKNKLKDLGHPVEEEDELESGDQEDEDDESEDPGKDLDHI
Chain of UniProt Q9BZI7 (Q9BZI7 whole entry, looked up): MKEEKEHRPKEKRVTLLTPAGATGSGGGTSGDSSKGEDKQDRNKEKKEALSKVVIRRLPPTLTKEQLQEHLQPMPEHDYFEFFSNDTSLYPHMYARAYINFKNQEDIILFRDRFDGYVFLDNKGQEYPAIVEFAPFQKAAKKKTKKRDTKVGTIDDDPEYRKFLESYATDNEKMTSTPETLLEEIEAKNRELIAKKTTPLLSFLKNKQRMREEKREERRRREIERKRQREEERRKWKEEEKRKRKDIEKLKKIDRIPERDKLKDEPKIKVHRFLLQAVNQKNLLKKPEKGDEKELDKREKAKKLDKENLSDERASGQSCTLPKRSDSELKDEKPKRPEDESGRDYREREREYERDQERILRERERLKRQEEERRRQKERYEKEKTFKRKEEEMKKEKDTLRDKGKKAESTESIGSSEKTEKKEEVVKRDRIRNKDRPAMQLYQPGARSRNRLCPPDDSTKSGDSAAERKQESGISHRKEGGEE
Chain of UniProt Q9Y385 (Q9Y385 whole entry, looked up): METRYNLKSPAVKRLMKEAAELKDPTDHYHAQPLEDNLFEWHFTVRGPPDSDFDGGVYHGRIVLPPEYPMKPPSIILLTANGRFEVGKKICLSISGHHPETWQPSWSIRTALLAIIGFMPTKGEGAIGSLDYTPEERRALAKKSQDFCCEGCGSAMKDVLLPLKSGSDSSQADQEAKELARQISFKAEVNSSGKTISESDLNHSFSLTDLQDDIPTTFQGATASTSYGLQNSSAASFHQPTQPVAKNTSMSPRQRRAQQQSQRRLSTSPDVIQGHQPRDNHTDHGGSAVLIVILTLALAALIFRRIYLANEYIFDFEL
Chain of UniProt O43617 (O43617 whole entry, looked up): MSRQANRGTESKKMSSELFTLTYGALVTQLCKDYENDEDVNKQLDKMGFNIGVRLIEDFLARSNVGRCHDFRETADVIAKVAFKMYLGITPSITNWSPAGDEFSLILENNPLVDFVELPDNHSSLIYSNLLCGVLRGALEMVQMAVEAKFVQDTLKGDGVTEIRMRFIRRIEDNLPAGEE
Chain of UniProt P43897 (P43897 whole entry, looked up): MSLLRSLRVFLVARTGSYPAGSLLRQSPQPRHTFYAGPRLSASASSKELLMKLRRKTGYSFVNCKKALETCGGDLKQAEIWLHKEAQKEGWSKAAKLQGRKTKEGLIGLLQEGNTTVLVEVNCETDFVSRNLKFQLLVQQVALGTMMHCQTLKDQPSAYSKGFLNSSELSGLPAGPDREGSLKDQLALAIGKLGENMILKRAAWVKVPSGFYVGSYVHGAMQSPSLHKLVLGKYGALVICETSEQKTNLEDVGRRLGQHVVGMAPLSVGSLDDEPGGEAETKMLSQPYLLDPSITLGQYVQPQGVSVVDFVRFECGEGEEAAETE

Target | log2 fold change [1] | log2 fold change [2] | log2 fold change [3] | log2 fold change [4] | log2 fold change [5] | log2 fold change [6] | log2 fold change [7] | log2 fold change [8] | log2 fold change [9] | log2 fold change [10]
TMEM87B (UniProt Q96K49) | 0.01 | -0.323 | -0.063 | -0.033 | 0.101 | -0.11 | 0.07 | 0.071 | -0.059 | -0.406 (active)
UTP4 (UniProt Q969X6) | -0.013 | 0.019 | 0.055 | 0.004 | 0.022 | 0.004 | 0.006 | -0.056 | 0.012 | 0.066
XRCC1 (UniProt P18887) | 0 | 0.093 | 0.087 | 0.049 | 0.133 | -0.019 | -0.235 | -0.132 | -0.101 | 0.062
TRAPPC8 (UniProt Q9Y2L5) | 0.036 | -0.033 | -0.008 | 0.032 | 0.002 | -0.056 | 0.015 | 0.117 | -0.012 | -0.138
XRCC5 (UniProt P13010) | 0.037 | -0.086 | 0.047 | 0.077 | -0.017 | -0.001 | 0.177 | 0.179 | 0.064 | -0.16
UBR2 (UniProt Q8IWV8) | 0 | -0.027 | -0.063 | 0.166 | 0.008 | 0 | -0.03 | 0.135 | 0.073 | -0.141
TRAPPC3 (UniProt O43617) | -0.003 | 0.002 | 0.074 | -0.006 | 0.06 | -0.048 | 0.028 | 0.017 | -0.008 | -0.023
TMEM184C (UniProt Q9NVA4) | 0.117 | -0.267 | 0.019 | -0.049 | -0.046 | -0.038 | 0.046 | 0.036 | 0.019 | -0.365 (active)
VPS33B (UniProt Q9H267) | 0.05 | -0.182 | -0.022 | 0.063 | -0.004 | -0.114 | 0.012 | 0.085 | -0.01 | -0.149
UBE2Q1 (UniProt Q7Z7E8) | 0 | -0.061 | 0.092 | 0.004 | 0.003 | -0.196 | 0.036 | 0.07 | 0.029 | -0.001
TP53BP1 isoform 2 (UniProt Q12888) | 0.025 | 0.076 | -0.001 | 0.018 | -0.025 | -0.053 | 0.205 | 0.066 | 0.036 | 0.002
TMEM177 (UniProt Q53S58) | 0.005 | 0.033 | 0.065 | 0.011 | 0.039 | 0.025 | 0.087 | 0.053 | -0.062 | -0.304 (active)
TXNL1 (UniProt O43396) | 0.027 | 0.067 | -0.01 | -0.028 | 0.013 | -0.076 | 0.038 | 0.068 | -0.049 | 0.07
VDAC1 (UniProt P21796) | 0 | 0.076 | -0.004 | -0.063 | -0.002 | 0.017 | 0 | -0.031 | -0.024 | 0.034
USO1 isoform 2 (UniProt O60763) | 0.001 | -0.031 | 0.05 | -0.068 | -0.023 | -0.062 | 0.029 | 0.052 | -0.019 | 0.012
TNFRSF10A (UniProt O00220) | -0.008 | 0.037 | 0.047 | -0.073 | 0 | 0.019 | -0.024 | -0.019 | -0.023 | -0.075
UBE2J1 (UniProt Q9Y385) | 0.06 | -0.172 | 0.026 | -0.043 | 0.179 | -0.151 | 0.026 | -0.01 | -0.26 | -0.016
TMEM208 (UniProt Q9BTX3) | -0.09 | -0.119 | 0.134 | -0.004 | -0.039 | 0.086 | -0.035 | 0.076 | 0.019 | -0.243
VWA8 (UniProt A3KMH1) | 0.01 | -0.058 | 0.093 | 0.025 | 0.066 | -0.038 | -0.038 | 0.094 | -0.041 | -0.221
XPNPEP3 (UniProt Q9NQH7) | 0.06 | -0.013 | 0.011 | -0.001 | 0.059 | -0.033 | -0.034 | 0.034 | 0.065 | -0.046
TUBAL3 (UniProt A6NHL2) | -0.097 | -0.128 | 0.161 | 0.02 | 0.009 | -0.165 | 0 | -0.02 | 0.113 | -0.108
WDCP (UniProt Q9H6R7) | -0.018 | 0.079 | -0.046 | -0.024 | -0.007 | 0.047 | 0.094 | 0.084 | 0.005 | 0.032
TMEM214 (UniProt Q6NUQ4) | -0.018 | 0.123 | -0.043 | 0.067 | 0.011 | -0.079 | 0.028 | 0.048 | -0.013 | 0.072
UPF3B (UniProt Q9BZI7) | 0 | 0.091 | -0.63 | 0.542 | -0.125 | 0.452 | 0.071 | 0.064 | 0.295 | -0.222
TNFRSF8 (UniProt P28908) | 0.051 | 0.15 | 0.009 | -0.073 | 0.027 | 0.012 | -0.05 | -0.063 | -0.011 | 0.029
TRMT10C (UniProt Q7L0Y3) | 0.045 | 0.03 | 0.109 | -0.013 | 0.024 | -0.072 | 0 | 0.069 | -0.008 | 0.017
XRCC6 (UniProt P12956) | 0.013 | -0.064 | 0.088 | -0.042 | 0.016 | -0.149 | 0.075 | 0.091 | -0.05 | -0.039
UBC (UniProt P0CG48) | -0.003 | 0.208 | 0.05 | 0.064 | 0.075 | 0.014 | 0.009 | -0.009 | 0.035 | 0.091
TSFM (UniProt P43897) | -0.083 | 0.171 | 0.152 | -0.104 | 0.044 | -0.083 | -0.033 | 0.095 | -0.095 | 0.398 (active)
